Experimental findings from PubChem BioAssay (EPA / NIEHS) are described below.

Experiment [1] can be described thus: ATG_NFI_CIS: Attagene CIS-FACTORIAL HepG2 Assay for human Nuclear Factor I (NFI) (AID 2282989). As to conditions: HepG2 cis-regulatory reporter, NFI response element transcription; actives raise or lower the signal. In a few lines:
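HepG2, transient MRTU, 24 h exposure; RNA→cDNA→PCR→FAM label→HpaI→CE fluorescence. Bidirectional fit, DMSO = baseline.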

In experiment [2] the target is Myc proto-oncogene protein (Homo sapiens) (UniProt P01106). The experiment can be described thus: ATG_Myc_CIS: Attagene CIS-FACTORIAL HepG2 Assay for human Myelocytomatosis (Myc) Proto-Oncogene Transcription Factor (AID 2282990). As to conditions: HepG2, Attagene cis-reporter transcription factor activity; actives raise or lower the signal. Summed up: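 Fluorescence intensity of reporter-specific cDNA fragments, separated by capillary electrophoresis, gives the signal. Transfected HepG2 cells carrying cis-promoter reporter constructs are incubated with compound for 24 h; DMSO serves as baseline.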
Sequence of Myc proto-oncogene protein (Homo sapiens) (P01106 whole entry, looked up, the tested form may be a part): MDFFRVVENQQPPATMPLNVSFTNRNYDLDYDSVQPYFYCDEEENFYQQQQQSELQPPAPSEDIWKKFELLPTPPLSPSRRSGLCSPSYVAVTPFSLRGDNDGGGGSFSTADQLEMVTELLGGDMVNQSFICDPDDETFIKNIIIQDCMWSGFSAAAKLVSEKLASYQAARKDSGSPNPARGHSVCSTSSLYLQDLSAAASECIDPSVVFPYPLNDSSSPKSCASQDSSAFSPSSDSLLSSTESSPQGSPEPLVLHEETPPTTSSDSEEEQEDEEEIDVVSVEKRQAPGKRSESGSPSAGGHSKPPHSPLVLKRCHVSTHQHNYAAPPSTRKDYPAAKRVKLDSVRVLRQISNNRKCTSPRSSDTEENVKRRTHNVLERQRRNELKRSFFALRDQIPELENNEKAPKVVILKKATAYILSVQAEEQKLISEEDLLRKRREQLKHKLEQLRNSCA

Experiment [3] is described as follows: ATG_NF_kB_CIS: Attagene CIS-FACTORIAL HepG2 Assay for human Nuclear Factor Kappa B (NF-kB) (AID 2282991). As to conditions: HepG2 Attagene cis-factorial NF-kB reporter mRNA; actives raise or lower the signal. In a few lines:
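Endpoint from a 52-component multiplexed HepG2 reporter panel: cis-regulated transcription units transiently transfected, 24 h dosing, reporter mRNA quantified by RT-PCR and capillary electrophoresis, scored as increase or decrease against DMSO.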

Experiment [4] in a line: ATG_NRF2_ARE_CIS: Attagene CIS-FACTORIAL HepG2 Assay for human Nuclear Factor Erythroid 2 Related Factor 2 (NFR2) response to Antioxidant Response Elements (ARE) (AID 2282992).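 On AC50: reporter mRNA level measured by RT-PCR and capillary electrophoresis fluorescence.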 As to conditions: HepG2 Attagene ARE/NRF2 reporter, transcription factor activity; actives raise or lower the signal. In a few lines: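 Fluorescence intensity of reporter-specific cDNA fragments, separated by capillary electrophoresis, reflects mRNA induction in transfected HepG2 cells at 24 h. Activity is fitted bidirectionally, DMSO serving as baseline.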

The nature of experiment [5]: ATG_Oct_MLP_CIS: Attagene CIS-FACTORIAL HepG2 Assay for human Octamer-Binding Transcription Factor (Oct) (AID 2282993). As to conditions: HepG2 Attagene cis-factorial Oct reporter, mRNA; actives raise or lower the signal. In a few lines:
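Multiplexed cis-reporter assay in human liver HepG2 cells, 24 h incubation. Reporter RNA amplified and labelled, then resolved by capillary electrophoresis; DMSO serves as negative control and baseline.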

Experiment [6] concerns the target Cellular tumor antigen p53 (Homo sapiens) (UniProt P04637). The experiment can be described thus: ATG_p53_CIS: Attagene CIS-FACTORIAL HepG2 Assay for human p53 Transcription Factor (AID 2282994). As to conditions: HepG2 p53 cis-element reporter, Attagene mRNA; actives raise or lower the signal. Summed up: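 Transiently transfected HepG2 (multiple cis reporter transcription units); exposure 24 h; reporter RNA via RT-PCR, 6-FAM extension, 2 h HpaI digest at 37 C, CE detection; DMSO baseline.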

Experiment [7] in a line: BSK_3C_TissueFactor: BioMAP Diversity Plus: 3C Assay for Tissue Factor Biomarker Activity (AID 2282997). As to conditions: BioMAP 3C HUVEC, tissue factor biomarker readout; actives raise or lower the signal. In a few lines:
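Readout: Tissue Factor ELISA. Cells: human primary umbilical vein endothelium. Time: 24 h after dosing. Analysis: bidirectional fit, DMSO baseline.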

A short description of experiment [8]: BSK_3C_uPAR: BioMAP Diversity Plus: 3C Assay for Urokinase-type plasminogen activator receptor (uPAR) Biomarker Activity (AID 2282998). As to conditions: BioMAP 3C HUVEC, uPAR biomarker ELISA; actives raise or lower the signal. In a few lines: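 Dose primary human umbilical vein endothelial cells, incubate 24 h, measure cell-surface uPAR by ELISA, then fit the signal in both directions against the DMSO negative control.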

Experiment [9] is described as follows: BSK_3C_VCAM1: BioMAP Diversity Plus: 3C Assay for Vascular cell adhesion molecule 1 (VCAM1) Biomarker Activity (AID 2282999). As to conditions: BioMAP 3C HUVEC, VCAM1 ELISA, cytokine-stimulated; actives raise or lower the signal. In a few lines: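 HUVEC primary cells, 24 h compound exposure; VCAM-1 by ELISA; gain/loss of signal fitted bidirectionally vs DMSO baseline.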

Experiment [10] can be described thus: BSK_4H_Eotaxin3: BioMAP Diversity Plus: 4H Assay for Eotaxin 3 Biomarker Activity (AID 2283000).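 On outcome: CCL26 protein level quantified by ELISA in parallel with SRB cytotoxicity check.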 As to conditions: primary human endothelial cells (HUVEC); actives raise or lower the signal. Summed up:
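HUVEC, 24 h post-dose, ELISA for Eotaxin-3/CCL26. Gain or loss of signal fitted bidirectionally vs DMSO baseline.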

The structures appear in SMILES notation. Where “and” joins values, the source holds several entries; their conditions need not be identical. Equal entries are not always repeated. Some compounds were tested as several samples or in several runs, with calls that do not always agree. Calls of active or inactive are those of the source. How the source made its calls: active means hit-call score of the fitted dose curve at least 0.9, where 1 is the maximum; inactive means score below 0.9.

Sequence of Cellular tumor antigen p53 (Homo sapiens) (P04637 whole entry, looked up): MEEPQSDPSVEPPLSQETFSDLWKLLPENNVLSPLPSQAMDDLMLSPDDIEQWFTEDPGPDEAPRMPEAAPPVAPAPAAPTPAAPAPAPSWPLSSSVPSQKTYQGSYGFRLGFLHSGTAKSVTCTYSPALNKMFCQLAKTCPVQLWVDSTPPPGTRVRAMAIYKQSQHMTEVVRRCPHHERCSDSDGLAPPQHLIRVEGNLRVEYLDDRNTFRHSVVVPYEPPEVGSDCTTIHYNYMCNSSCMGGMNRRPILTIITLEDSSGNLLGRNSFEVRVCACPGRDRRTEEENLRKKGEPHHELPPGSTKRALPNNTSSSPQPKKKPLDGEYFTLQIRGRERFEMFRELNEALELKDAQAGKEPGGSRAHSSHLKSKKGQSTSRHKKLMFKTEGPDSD

As to `O=C1OC2(c3ccccc31)c1cc(Br)c(O)c(Br)c1Oc1c2cc(Br)c(O)c1Br`, the call in experiment [1], in experiment [2], in experiment [3], in experiment [4] and in experiment [5] was inactive. Also, the AC50 in [5] is 66.2 µM (active).

As for `COCC(C)O` (stereo unspecified), the outcome in experiment [1], in [2], in experiment [3], in experiment [4], in experiment [5] and in experiment [6] was inactive. Moreover, the result in experiment [7], in experiment [8], in experiment [9] and in experiment [10] was inactive.

On to `FC(F)(I)C(F)(F)C(F)(F)C(F)(F)C(F)(F)C(F)(F)I`, for which the result in [1], in experiment [2], in experiment [3], in [5] and in [6] was inactive. Moreover, in experiment [4], the AC50 is 11.1 µM (active).

For `CCCCC[C@H](O)CC(=O)CCc1ccc(O)c(OC)c1`, the result in experiment [1], in experiment [2], in experiment [3], in [5] and in experiment [6] was inactive. For the same molecule, the concentration at half-maximal activity (AC50) in experiment [4] is 29.9 µM (active).

In the case of `CCCOc1sc(C(=O)N2CCC(c3cc(CN)ccc3F)CC2)c(C)c1Br`, the result in experiment [1], in experiment [2], in experiment [3], in experiment [5] and in experiment [6] was inactive. Besides, the AC50 is 1.49 µM (active) in [4]; 9.59 µM (active) in [7]; 5.41 µM (active) in [8]; 7.38 µM (active) in experiment [9]; 9.89 µM (active) in experiment [10].

In the case of `CCCCCCCCOC(=O)CCCCCCCCC(=O)OCCCCCCCC`, the molecule was called inactive in [1], in [2], in [3], in [4], in [5] and in experiment [6]. In addition, the result in experiment [7], in [8], in experiment [9] and in experiment [10] was inactive.

Take `Oc1cccc(O)c1`: the molecule was called inactive in [1], in experiment [2], in [3], in [4], in experiment [5] and in [6]. For the same molecule, the outcome in [7], in experiment [8], in experiment [9] and in [10] was inactive.

On to `CC1=C(/C=C/C(C)=C/C=C/C(C)=C/C(=O)O)C(C)(C)CCC1`, for which the result in experiment [1], in [2], in experiment [3], in [4], in experiment [5] and in [6] was inactive. In addition, the outcome in [7] and in experiment [8] was inactive. Also, the AC50 was 35.7 µM (active) in experiment [4]; 24.2 µM (active) in [5]; 20.6 µM (active) in [6]; 27.9 µM (active) in [9]; 9.37 µM (active) in experiment [10].

In the case of `CC(C)CCCCCCOC(=O)CCCCC(=O)OCCCCCCC(C)C`, the molecule was classed as inactive in [1], in experiment [2], in experiment [3], in experiment [4], in [5] and in experiment [6]. The result in [7], in [8], in [9] and in experiment [10] was inactive.

As to `O=C(OCCOCCOC(=O)c1ccccc1)c1ccccc1`, the call in experiment [1], in experiment [2], in [3], in experiment [4], in [5] and in [6] was inactive. In addition, the outcome in [7], in [8], in experiment [9] and in experiment [10] was inactive.

Regarding `CC(=O)NC1(c2cccc(F)c2)CCN(CC[C@@]2(c3ccc(Cl)c(Cl)c3)CN(c3ccccc3)C(=O)CO2)CC1`, the concentration at half-maximal activity (AC50) in experiment [1] is 41.7 µM (active); in experiment [2], 61.5 µM (active); in [3] it was 55 µM (active); in experiment [4] it was 9.13 µM (active); in [5], 37.3 µM (active); in [6] it was 18.4 µM (active). Besides, the AC50 in experiment [8] was 20.4 µM (active); in experiment [9] it was 24.2 µM (active); in experiment [10], 27.1 µM (active). Besides, in experiment [7], the result was inactive.

As for `CCCCCCCCCCCCCC[N+](C)(C)C`, the molecule was classed as inactive in experiment [1], in [2], in [3], in experiment [5] and in experiment [6]. Further, the AC50 in [4] was 5 µM (active) and 6.55 µM (active); in [5] it was 11.1 µM (active); in experiment [7], 5.43 µM (active); in experiment [8], 1.25 µM (active); in experiment [9], 4.71 µM (active); in [10], 2.93 µM (active).

Regarding `CC[C@H](c1ccc(O)cc1)[C@@H](CC)c1ccc(O)cc1`, the molecule was called inactive in experiment [1], in [2], in [3], in experiment [5] and in experiment [6]. Moreover, the concentration at half-maximal activity (AC50) in [4] is 6.58 µM (active) [middle of 4 runs]; in [6], 17.5 µM (active); in experiment [7], 32.5 µM (active); in [8], 21.7 µM (active); in [9], 34.2 µM (active); in experiment [10], 27.6 µM (active).

Consider `ClC1=C(Cl)C(Cl)(Cl)C(Cl)=C1Cl`, for which the AC50 is 15.3 µM (active) and 7.42 µM (active) in [1]; 8.6 µM (active) and 5.05 µM (active) in [3]; 3.07 µM (active) and 6.04 µM (active) in experiment [4]; 13.4 µM (active) and 6.26 µM (active) in experiment [5]; 17.4 µM (active) and 11.1 µM (active) in experiment [6]; 5.07 µM (active) in experiment [7]. Further, the AC50 in experiment [8] is 5.21 µM (active); in experiment [9], 5.82 µM (active); in [10], 7.45 µM (active). In experiment [2], the result was inactive.

Take `CC(C)(C)c1cccc(C(C)(C)C)c1O`: the AC50 is 159 µM (active) in experiment [1]; 152 µM (active) in experiment [2]; 167 µM (active) in experiment [4]; 166 µM (active) in [5]; 177 µM (active) in [6]. Further, the molecule was classed as inactive in [3], in [7], in [8], in [9] and in experiment [10].

Take `O=c1c(-c2ccc(O)cc2)coc2cc(O)ccc12`: the molecule was called inactive in [1], in experiment [2], in [3], in experiment [4], in experiment [5] and in experiment [6]. For the same molecule, the outcome in experiment [8], in experiment [9] and in experiment [10] was inactive. Further, the results for the concentration at half-maximal activity (AC50) in experiment [5] and in experiment [7] were 100 µM (active) and 15.7 µM (active), respectively.

Take `NC(=O)N(O)[C@@H]1C=C[C@H](Oc2cccc(Oc3ccc(F)cc3)c2)C1`: the call in experiment [1], in [2], in experiment [3], in experiment [6], in experiment [7] and in experiment [8] was inactive. Moreover, the outcome in experiment [9] and in experiment [10] was inactive. In addition, the results for the half-maximal activity concentration (AC50) in experiment [4] and in experiment [5] were 20.6 µM (active) and 33 µM (active), respectively.

With `CCC(=C(c1ccc(O)cc1)c1ccc(OCCN(C)C)cc1)c1ccccc1`, the molecule was classed as inactive in experiment [1], in experiment [2], in experiment [3], in experiment [4] and in experiment [5]. The AC50 is 13.1 µM (active) in experiment [2]; 5.93 µM (active) and 1.95 µM (active) and 1.77 µM (active) in experiment [4]; 7.1 µM (active) and 11.1 µM (active) in experiment [5]; 11 µM (active) in experiment [7]; 7.66 µM (active) in experiment [8]; 11.9 µM (active) in [9]. In experiment [10], the AC50 was 7.42 µM (active).
